Bead autofluor: counter-screen for toxin protease inhibitors: compound fluorescence; compound autofluorescence counterscreen, microsphere flow cytometry; active compounds read high; fluorescence intensity (no concentration beside the values); actives 3.1% (n = 360,000); AID 624483; in the data active = fluorescence intensity above about 16000; inconclusive = no clear call, values can overlap the other calls
3CLpro inhibitor: SARS-CoV 3CLpro protease inhibition; actives 0.14% (n = 290,000); AID 1706; recombinant SARS-CoV 3CLpro, quenched FRET peptide cleavage; P0C6X7; inhibition, % at 6 µM; in the data active = inhibition above about 12%
CCHF vOTU inh: blocks the CCHF virus ovarian tumor domain protease | CCHFV vOTU protease, Pep-AMC fluorescence | inhibition, % at 11.5 µM | actives 0.55% (n = 370,000) | AID 651958; in the data active = inhibition above about 30%; also: 0% = vehicle wells with enzyme and 100% = no enzyme wells
Anthrax LF inh2: anthrax lethal factor protease inhibition | P15917 | multiplex microsphere protease cleavage assay, LF | inhibition, % at 10 µM | actives 0.12% (n = 360,000) | AID 588501; also: plate controls were buffer without enzyme for full effect and enzyme alone for no effect
BoNT-A LC inh2: BoNT A light chain protease inhibition | multiplex microsphere protease substrate cleavage, flow cytometry | inhibition, % at 10 µM | actives 0.17% (n = 360,000) | AID 588499; also: plate controls were buffer without enzyme for full effect and enzyme alone for no effect
BoNT F protease: inhibitors of Botulinum neurotoxin F light chain protease; Multiplex microsphere protease cleavage assay, flow cytometry; inhibition, % at 10 µM; actives 0.22% (n = 360,000); AID 588497; in the data active = inhibition above about 35%, passing the limit was not always enough; inconclusive = no clear call, values can overlap the other calls; also: plate controls were buffer without enzyme for full effect and enzyme alone for no effect
Active calls of the source: *; ? = inconclusive; . = no result given; ! = not active in a repeat. Most compounds without a hit are left out; they make up all but 3.9% or so of the library. Rule as the data show it, unless noted: active = inhibition above about 30%; inconclusive = no clear call, values can overlap the other calls; inactive = below that.

SMILES	Bead autofluor	3CLpro inhibitor	CCHF vOTU inh	Anthrax LF inh2	BoNT-A LC inh2	BoNT F protease
CC(=O)NC(=S)Nc1ccc(NC(=O)COc2ccc(Cl)cc2Cl)cc1	4217	-1.0	-0.8	-3.5	0.2	-2.4
c1ccc2sc(N3CCCCC3)nc2c1	3128	.	0.2	-6.0	-1.0	-3.3
Cc1nc2nc(-c3cccnc3)[nH]n2c(=O)c1Cc1ccccc1	20663*	3.3	2.5	0.0	1.7	2.6
Cc1[nH]nc(N=CC2=C(O)CC(C)(C)CC2=O)c1-c1ccc(Cl)cc1	20907*!	1.3	13.5	2.6	?	-5.9
CCCCCOC(=O)c1ccccc1C(=O)O	4752	-1.1	-4.1	3.8	-0.6	-5.8
Cc1ccc2c(c1)N(Cc1ccncc1)C(=O)C(C)O2 (centres undefined)	22957*	3.1	-23.9	-2.9	1.5	1.6
O=C(Nc1ccc(F)cc1)OCc1cn(Cc2c(F)cccc2F)nn1	.	.	-1.9	.	.	.
Cc1nc2scc(-c3cccs3)c2c(=O)[nH]1	25937*	2.6	-0.6	-1.3	-4.2	-6.9
COCC#Cc1ccc(CC[C@H]2O[C@H]3CC[C@H](CO)O[C@H]3C[C@H]2n2cc(C(C)(C)O)nn2)cc1	.	.	-6.9	.	.	.
CCC(C)[C@H](NC(=O)NCc1cccs1)C(=O)OC (some centres undefined)	6906	2.9	-3.5	3.0	0.4	3.2
O=C(CCNS(=O)(=O)c1ccc(Br)s1)NC1CCCC1	24053*	-1.3	-7.7	0.8	-2.2	-1.4
Cc1ccc(/C=C2\CCOC2=O)cc1	3611	3.4	-9.9	13.0	4.0	35.3*
Nc1[nH]c(C(=O)c2ccc(Br)cc2)c(-c2ccccn2)c1C(=O)NCCc1c[nH]c2ccccc12	.	.	13.3	.	.	.
CCOc1ccc(C(=S)N2CCOCC2)cc1OCC	23260*	2.7	-3.9	1.5	-0.7	-0.1
O=C(OCc1ccc(Cl)cc1)c1ccccc1C(=O)c1ccccc1	17651*	2.6	5.8	-12.2	-2.9	-8.0
O=C(O)c1cc(N/N=C/c2ccc3c(c2)OCCO3)ccc1Cl	2521	5.9	8.2	0.6	1.6	37.8*
COC(=O)c1ccc(N2CCCCC2)c(N)c1	4217	3.7	3.0	-3.6	0.2	-4.7
CN(C)c1ccc(-c2nnn(CC(=O)Nc3ccccc3N3CCOCC3)n2)cc1	8942	1.5	16.8	-4.2	1.4	3.1
COC(=O)[C@]12C[C@H](CC(=O)N3CCOCC3)C(=O)N(Cc3ccco3)C1=C[C@H](COCc1ccccc1)O[C@@H]2C	.	.	-6.8	.	.	.
O=C(COc1ccccc1F)NC1CCN(Cc2ccccc2)CC1	20185*	-0.6	1.9	-2.7	-2.1	-3.7
CC1Oc2ccccc2N(CC(=O)c2cccc(Cl)c2)C1=O (centres undefined)	19669*	0.8	-2.9	-12.5	12.0	13.4
CCCCc1c(-c2ccccc2OC)ncn1Cc1cccc(C)c1	.	.	23.2	.	.	.
COc1ccc(-c2cc(C(=O)Nc3cccc(C(C)=O)c3)no2)cc1	19306*	4.2	5.2	2.3	0.8	1.2
Cc1ccc(C)c(Cn2nnc3c(=O)[nH]c(C4CCCN(C(=O)CC(C)C)C4)nc32)c1 (centres undefined)	21556*	0.9	.	-8.5	4.6	0.0
CC(C)c1[nH]nc2c1C(c1ccccc1)N(Cc1ccccc1)C2=O (centres undefined)	.	.	8.1	.	.	.
SMILES	Bead autofluor	3CLpro inhibitor	CCHF vOTU inh	Anthrax LF inh2	BoNT-A LC inh2	BoNT F protease
CCOC(=O)c1cn(CC)c2ccc(S(=O)(=O)N3CCC(C)CC3)cc2c1=O	11762	2.3	-10.2	-2.8	0.4	-12.6
Cc1cc(C)c(S(=O)(=O)NCCCn2ccnc2)c(C)c1	2119	-0.4	4.2	-1.3	0.3	0.2
Cc1ccccc1CC(=O)Nc1nnc(-c2cccnc2)s1	.	.	-6.3	.	.	.
CCOC(=O)NC(=O)c1cn(N(C)c2ncc(C(F)(F)F)cc2Cl)c(=O)[nH]c1=O	21416*	3.0	8.3	-23.0	-17.3	-66.7
Cc1cccc(C)c1N(CC(O)Cn1c2ccccc2c2ccccc21)S(C)(=O)=O (centres undefined)	21877*	-0.3	3.7	-0.2	1.5	1.2
COC(=O)[C@]12C[C@H](CC(=O)NCc3ccc(OC)c(OC)c3)C(=O)N(Cc3ccc4c(c3)OCO4)C1=C[C@H](COCc1ccccc1)O[C@@H]2C	.	.	4.4	.	.	.
CCOC(=O)c1nnn(-c2nonc2N)c1CNC(C)C	21205*	-0.1	-7.8	-1.7	?	0.9
O=S(=O)(NCc1ccc(Cl)cc1)c1ccc(Br)cc1C1CC[C@@H](O)C1 (some centres undefined)	.	.	17.0	.	.	.

Bioassay records (PubChem BioAssay)
